# HT1080 IDH1KD tx = kills HT-1080 cells with IDH1 knockdown | 2% of 360,000 active | AID 686971 | HT-1080 IDH1 knockdown viability, ATP luminescence, 48 h | Potency, µM (series often up to 46.1 µM), without a hit: at the highest dose activity, negative = toxicity, usual class: cytotoxic;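 further: potency means the concentration at half of the fitted maximal effect; 0% = DMSO wells and -100% = cell-free medium wells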
#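 Luminescent ATP read-out (CellTiter-Glo, 10 min at room temperature) after 48 h compound exposure at 37 °C gave viability of IDH1-knockdown HT-1080 cells. Activity was normalised to DMSO and cell-free wells, then fitted as concentration-response curves.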
# IL1B secr inh = blocks inflammasome-driven IL-1 beta release; THP-1 LPS/ATP IL-1B secretion, AlphaLISA, 16 h; active compounds read low; 4.7% of 360,000 active; activity change, % at 57.5 µM; in the data active means activity change below about -50%; inconclusive means mostly about -30% to -49%
#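 Secreted IL-1B measured by AlphaLISA bead assay after 16 h compound exposure of THP-1 cells; compounds (final up to 57.5 uM) added 1 h before LPS (250 ng/mL) and ATP (1.25 mM) stimulation; lower signal means less secretion.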
# HT1080-NT tox = kills 2HG-producing HT-1080-NT fibrosarcoma cells | 1.6% of 360,000 active | Potency, µM (highest dose often 46.1 µM), inactives show at the top dose activity, negative = less viability, most hits filed as cytotoxic | HT-1080-NT fibrosarcoma viability, CellTiter-Glo ATP luminescence, 48 h;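 further: NT is the 2HG producing partner of a matched IDH1 knockdown line; potency means the concentration at half of the fitted maximal effect; 0% = DMSO-treated cells and -100% = media-only wells without cells; nearly all actives have a fitted effect of over 55% in size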
#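 Viability of the 2HG-overproducing fibrosarcoma line after 48 hours of compound exposure at 37 degrees C was determined by luminescence with CellTiter-Glo, and concentration-effect curves were then fitted and categorized.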
# TDP1 cell noCPT = qHTS for Inhibitors of human tyrosyl-DNA phosphodiesterase 1 (TDP1): qHTS in cells in absence of CPT; AID 686978, 2013; 15% of 420,000 active; DT40 Tdp1-/- hTDP1 cells, no CPT, ATP luminescence, 48 h; Potency, µM (highest dose often 46.2 µM), without a hit: top-dose activity change, negative = growth inhibition, usual class: inhibitors; further: potency means the concentration at half of the fitted maximal effect; nearly all actives have a fitted effect of over 55% in size
#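 Stably hTDP1-transfected Tdp1-null chicken DT40 cells were treated with library compounds minus camptothecin and grown for at least 48 hr at 37 °C, after which cellular ATP was quantified by luminescence.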
# TDP1 cell CPT = growth inhibition of DT40 Tdp1-/-;hTDP1 cells with camptothecin (screen for TDP1 inhibitors); 12% of 420,000 active; chicken DT40 Tdp1-/-;hTDP1 cells + 20 nM CPT, ATP luminescence, 48 h; Potency, µM (series often up to 46.2 µM), for the others: at the top dose activity change, negative = growth inhibition, actives largely listed as inhibitors; further: potency means the concentration at half of the fitted maximal effect; nearly all actives have a fitted effect of over 55% in size
#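 Chicken DT40 Tdp1-/- cells stably complemented with human TDP1 were seeded at 400 cells/well in medium containing 20 nM camptothecin, exposed to pin-transferred compounds, and grown at 37 °C for at least 48 hr. Viability was read as ATP luminescence.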
# * = called active by the depositor; ? = inconclusive; . = not tested or not shown; ! = a repeat was not active. This is a sample that favours compounds with a hit; in the whole collection about 19% have one here. Unless noted, the call rests on the fitted dose curve; in most records, active means well fitted curve in the direction sought with a large enough effect; inconclusive means small, poorly fitted or top-dose-only effect, or another doubt; inactive means no such curve, though single readings can be large; an effect the other way counts as inactive or inconclusive. Unless noted, on the % scale 0 is the no-effect control and ±100 the full control effect.
SMILES,HT1080 IDH1KD tx,IL1B secr inh,HT1080-NT tox,TDP1 cell noCPT,TDP1 cell CPT
CCOc1cc(/C=N\Nc2ccc([N+](=O)[O-])cc2)ccc1OCC(=O)Nc1ccc(C)c(C)c1,3%,87,-1%,15µM*,23µM*
COc1ccc(C2=NOC(Cn3nc(-c4ccccc4C)cc3C(=O)O)C2)cc1 (configuration not stated),7%,43,6%,-17%,9%
O=C(Cc1ccccc1)Nc1nnc(-c2ccccc2)o1,-11%,-2,0%,?,?
COc1ccc(NC(=O)C(=O)NCC(c2cccnc2)N2CCc3ccccc32)cc1OC (configuration not stated),.,.,.,21µM*,?
COc1cccc(C(C)NC(=O)Nc2ccccc2Cl)c1 (configuration not stated),-11%,6,-4%,?,21µM*
CN(Cc1ccco1)C(=O)c1ccc2c(c1)N(Cc1ccccc1F)C(=O)c1ccccc1S2,.,.,.,?,21µM*
Cc1ccc2onc(CNC(=O)NCc3ccc(Cl)cc3)c2c1,.,.,.,1%,-1%
Cc1ccc(F)c(N=Cc2c(O)c3ccccc3oc2=O)c1,-14%,-11,-17%,-30%,-1%
Cc1cc(C)n(-c2nc3ccccc3nc2N2CCN(S(=O)(=O)c3ccc(F)c(C)c3)CC2)n1,0%,1,-4%,?,23µM*
Cn1nc(C(=O)Nc2ccccc2N2CCCC2)c2ccccc2c1=O,-18%,0,-7%,?,?
O=c1n(Cc2ccc(F)cc2Cl)c2ccccc2c2nc(-c3ccccc3)nn12,.,.,.,0%,-4%
O=C(CCC1CCCC1)NCCS(=O)(=O)N1CCN(c2ccccc2F)CC1,-13%,15,-9%,15µM*,?
COc1cccc(/C=N/NC(=O)C(=O)N2CCCCCC2)c1O,13µM*,144,?,?,?
CN1CCN(/N=C/c2ccc(N(c3ccccc3)c3ccccc3)cc2)CC1,-5%,-51*,-13%,?,?
Oc1ccc2ccccc2c1CN1CCN(c2ccccc2)CC1,-2%,4,6%,-20%,-3%
CN(C)CCN(Cc1ccccc1)S(=O)(=O)c1ccc2[nH]c(=O)ccc2c1,.,.,.,1%,-7%
CC1C(=O)N(Cc2ccc(F)cc2)c2ccccc2N1C(=O)c1c(F)cccc1F (configuration not stated),-11%,-2,0%,?,16µM*
COc1ccc(CNS(=O)(=O)c2ccc(F)c(C(=O)Nc3c(C)cc(C)cc3C)c2)cc1,.,.,.,-28%,-16%
COc1ccc(CC(=O)Nc2cccc(-c3cn4ccccc4n3)c2)cc1,3%,-9,5%,?,?
COc1ccc(CN2C[C@@H](CO)O[C@@H](n3cnc4c(N5CCOCC5)ncnc43)C2)cc1,20%,-2,8%,10%,-28%
Cc1cc(=O)[nH]c2nnc(SCc3c(F)cccc3Cl)n12,.,.,.,-5%,-32%
O=C(N/N=C/c1ccc2c(c1)OCO2)c1ccc(NC(=O)c2ccccc2Cl)cc1,?,-3,?,?,-27%
O=C1CCCN1c1ccc(S(=O)(=O)NCCOc2ccccc2)cc1,-26%,0,-9%,11µM*,?
COc1cc2c(cc1NC(=O)CSc1nc3cc(Cl)ccc3s1)oc1ccccc12,3%,24,7%,12µM*,?
CC(C)(C)NC(=O)C(c1ccc(-c2ccccc2)cc1)N(C[C@H]1CC[C@@H]([C@@H]2CC[C@H](CO)O2)O1)C(=O)c1ccc(C(C)(C)C)cc1 (some centres not stated),?,?,?,21µM*,?
CCCCN1C(=O)C(CC(=O)NCCc2ccccn2)CC(C(=O)N(CC)CC)=C1C (configuration not stated),9%,32,-7%,-19%,-2%
O=C(O)CCC(=O)Nc1ccccc1C(=O)NCc1ccccc1,30%,7,22%,-2%,0%
O=C(NCCC(=O)N1CCCC1)c1ccccc1Cl,15%,-4,?,18%,9%
